Measured values reported in ChEMBL document CHEMBL1961873, “Compounds: GSK PKIS; Assays: Nanosyn kinase panel” (2012).

Key:
[1] = biological target: Tyrosine-protein kinase Fer (Homo sapiens) (UniProt P16591); conditions: at 1 µM
[2] = biological target: Tyrosine-protein kinase Fes/Fps (Homo sapiens) (UniProt P07332); conditions: at 0.1 µM
[3] = biological target: Tyrosine-protein kinase Fes/Fps (Homo sapiens) (UniProt P07332); conditions: at 1 µM
[4] = biological target: Fibroblast growth factor receptor 1 (Homo sapiens) (UniProt P11362); conditions: at 0.1 µM
[5] = biological target: Fibroblast growth factor receptor 1 (Homo sapiens) (UniProt P11362); conditions: at 1 µM
[6] = biological target: Fibroblast growth factor receptor 2 (Homo sapiens) (UniProt P21802); conditions: at 0.1 µM
Fibroblast growth factor receptor 2 (Homo sapiens), sequence (P21802 22-821 limits assumed): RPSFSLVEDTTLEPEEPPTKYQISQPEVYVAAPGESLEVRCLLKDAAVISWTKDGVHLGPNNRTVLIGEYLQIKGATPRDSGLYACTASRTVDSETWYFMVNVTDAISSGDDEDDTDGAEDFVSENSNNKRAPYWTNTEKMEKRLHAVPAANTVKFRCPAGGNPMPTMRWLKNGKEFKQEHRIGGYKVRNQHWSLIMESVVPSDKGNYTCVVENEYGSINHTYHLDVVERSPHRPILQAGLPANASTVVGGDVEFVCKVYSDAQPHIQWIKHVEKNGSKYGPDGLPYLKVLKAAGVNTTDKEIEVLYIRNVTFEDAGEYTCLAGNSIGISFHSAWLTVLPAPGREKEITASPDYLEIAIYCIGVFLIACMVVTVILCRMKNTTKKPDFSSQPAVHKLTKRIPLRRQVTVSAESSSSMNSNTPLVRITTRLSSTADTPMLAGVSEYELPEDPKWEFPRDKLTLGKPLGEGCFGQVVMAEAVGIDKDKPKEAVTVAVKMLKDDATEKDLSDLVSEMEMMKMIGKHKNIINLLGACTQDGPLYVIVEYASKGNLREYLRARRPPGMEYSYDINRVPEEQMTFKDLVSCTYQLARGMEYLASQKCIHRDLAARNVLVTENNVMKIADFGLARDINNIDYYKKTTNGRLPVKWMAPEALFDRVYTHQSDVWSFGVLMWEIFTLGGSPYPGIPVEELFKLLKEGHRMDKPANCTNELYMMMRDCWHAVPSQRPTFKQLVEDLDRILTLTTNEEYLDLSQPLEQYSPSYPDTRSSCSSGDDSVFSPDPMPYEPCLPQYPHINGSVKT

[7] = biological target: Fibroblast growth factor receptor 2 (Homo sapiens) (UniProt P21802); conditions: at 1 µM
[8] = biological target: Fibroblast growth factor receptor 3 (Homo sapiens) (UniProt P22607); conditions: at 0.1 µM
Fibroblast growth factor receptor 3 (Homo sapiens), sequence (P22607 23-806 limits assumed): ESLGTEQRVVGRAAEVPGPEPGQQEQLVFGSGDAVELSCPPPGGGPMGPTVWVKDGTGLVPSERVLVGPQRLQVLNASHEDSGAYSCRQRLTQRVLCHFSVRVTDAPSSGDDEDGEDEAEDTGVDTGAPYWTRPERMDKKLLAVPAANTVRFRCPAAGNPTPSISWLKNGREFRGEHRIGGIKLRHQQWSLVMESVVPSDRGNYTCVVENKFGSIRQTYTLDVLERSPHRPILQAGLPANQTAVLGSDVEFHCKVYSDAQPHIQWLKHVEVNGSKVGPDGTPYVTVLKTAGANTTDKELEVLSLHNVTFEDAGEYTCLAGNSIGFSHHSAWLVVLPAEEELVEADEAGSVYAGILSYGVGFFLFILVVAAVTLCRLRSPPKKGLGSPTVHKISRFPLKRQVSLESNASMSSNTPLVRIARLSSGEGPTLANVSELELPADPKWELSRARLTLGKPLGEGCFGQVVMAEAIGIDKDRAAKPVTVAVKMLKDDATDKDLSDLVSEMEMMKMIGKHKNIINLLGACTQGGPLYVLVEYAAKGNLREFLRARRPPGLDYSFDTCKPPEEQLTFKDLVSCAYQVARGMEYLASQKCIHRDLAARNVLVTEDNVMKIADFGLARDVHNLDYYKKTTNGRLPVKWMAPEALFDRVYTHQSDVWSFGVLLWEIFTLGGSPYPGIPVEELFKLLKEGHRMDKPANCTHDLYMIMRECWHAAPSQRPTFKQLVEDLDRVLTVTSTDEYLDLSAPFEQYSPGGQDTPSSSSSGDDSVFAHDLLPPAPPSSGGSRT

[9] = biological target: Fibroblast growth factor receptor 3 (Homo sapiens) (UniProt P22607); conditions: at 1 µM
[10] = biological target: Fibroblast growth factor receptor 4 (Homo sapiens) (UniProt P22455); conditions: at 0.1 µM
Fibroblast growth factor receptor 4 (Homo sapiens), sequence (P22455 22-802 limits assumed): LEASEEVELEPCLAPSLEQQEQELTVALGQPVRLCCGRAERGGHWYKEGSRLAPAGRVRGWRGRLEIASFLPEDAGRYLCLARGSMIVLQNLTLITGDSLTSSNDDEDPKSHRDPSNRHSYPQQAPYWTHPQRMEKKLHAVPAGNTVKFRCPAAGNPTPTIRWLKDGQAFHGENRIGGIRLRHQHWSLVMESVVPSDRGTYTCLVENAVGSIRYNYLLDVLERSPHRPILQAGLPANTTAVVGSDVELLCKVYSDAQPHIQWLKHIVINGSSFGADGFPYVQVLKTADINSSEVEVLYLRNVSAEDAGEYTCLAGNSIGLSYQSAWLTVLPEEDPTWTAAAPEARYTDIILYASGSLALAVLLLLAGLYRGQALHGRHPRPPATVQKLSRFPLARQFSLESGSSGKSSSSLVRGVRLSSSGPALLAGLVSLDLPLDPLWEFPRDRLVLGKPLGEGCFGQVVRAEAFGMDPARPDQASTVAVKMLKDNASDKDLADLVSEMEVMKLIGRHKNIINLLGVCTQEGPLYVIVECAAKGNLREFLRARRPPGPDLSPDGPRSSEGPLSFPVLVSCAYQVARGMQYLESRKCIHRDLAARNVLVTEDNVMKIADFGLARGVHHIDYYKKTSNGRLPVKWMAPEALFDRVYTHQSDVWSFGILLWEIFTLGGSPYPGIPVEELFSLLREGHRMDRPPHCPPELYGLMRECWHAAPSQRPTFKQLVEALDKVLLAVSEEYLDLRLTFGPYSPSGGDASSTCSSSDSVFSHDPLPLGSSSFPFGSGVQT

[11] = biological target: Fibroblast growth factor receptor 4 (Homo sapiens) (UniProt P22455); conditions: at 1 µM
[12] = biological target: Tyrosine-protein kinase Fgr (Homo sapiens) (UniProt P09769); conditions: at 0.1 µM
Tyrosine-protein kinase Fgr (Homo sapiens), sequence (P09769 2-529 limits assumed): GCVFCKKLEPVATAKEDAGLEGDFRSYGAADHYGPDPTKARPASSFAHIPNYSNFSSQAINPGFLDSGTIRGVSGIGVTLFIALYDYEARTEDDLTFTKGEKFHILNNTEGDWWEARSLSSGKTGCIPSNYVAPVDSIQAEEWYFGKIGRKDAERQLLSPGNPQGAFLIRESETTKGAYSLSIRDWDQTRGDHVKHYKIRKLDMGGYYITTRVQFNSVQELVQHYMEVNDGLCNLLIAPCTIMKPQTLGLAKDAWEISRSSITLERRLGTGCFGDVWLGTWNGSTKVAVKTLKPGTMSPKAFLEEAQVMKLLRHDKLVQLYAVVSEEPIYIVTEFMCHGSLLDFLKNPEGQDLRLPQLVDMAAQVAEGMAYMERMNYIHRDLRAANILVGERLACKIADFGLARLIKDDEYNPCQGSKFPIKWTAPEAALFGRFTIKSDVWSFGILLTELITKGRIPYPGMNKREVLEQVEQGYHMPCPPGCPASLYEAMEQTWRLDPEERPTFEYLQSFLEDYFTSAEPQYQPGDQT

[13] = biological target: Tyrosine-protein kinase Fgr (Homo sapiens) (UniProt P09769); conditions: at 1 µM
[14] = biological target: Vascular endothelial growth factor receptor 1 (Homo sapiens) (UniProt P17948); conditions: at 0.1 µM
[15] = biological target: Vascular endothelial growth factor receptor 1 (Homo sapiens) (UniProt P17948); conditions: at 1 µM
[16] = biological target: Receptor-type tyrosine-protein kinase FLT3 (Homo sapiens) (UniProt P36888); conditions: at 0.1 µM
[17] = biological target: Receptor-type tyrosine-protein kinase FLT3 (Homo sapiens) (UniProt P36888); conditions: at 1 µM
[18] = test system: T1, Receptor-type tyrosine-protein kinase FLT3 (Homo sapiens), P36888 [D835Y]; conditions: at 0.1 µM
T1 sequence (whole entry): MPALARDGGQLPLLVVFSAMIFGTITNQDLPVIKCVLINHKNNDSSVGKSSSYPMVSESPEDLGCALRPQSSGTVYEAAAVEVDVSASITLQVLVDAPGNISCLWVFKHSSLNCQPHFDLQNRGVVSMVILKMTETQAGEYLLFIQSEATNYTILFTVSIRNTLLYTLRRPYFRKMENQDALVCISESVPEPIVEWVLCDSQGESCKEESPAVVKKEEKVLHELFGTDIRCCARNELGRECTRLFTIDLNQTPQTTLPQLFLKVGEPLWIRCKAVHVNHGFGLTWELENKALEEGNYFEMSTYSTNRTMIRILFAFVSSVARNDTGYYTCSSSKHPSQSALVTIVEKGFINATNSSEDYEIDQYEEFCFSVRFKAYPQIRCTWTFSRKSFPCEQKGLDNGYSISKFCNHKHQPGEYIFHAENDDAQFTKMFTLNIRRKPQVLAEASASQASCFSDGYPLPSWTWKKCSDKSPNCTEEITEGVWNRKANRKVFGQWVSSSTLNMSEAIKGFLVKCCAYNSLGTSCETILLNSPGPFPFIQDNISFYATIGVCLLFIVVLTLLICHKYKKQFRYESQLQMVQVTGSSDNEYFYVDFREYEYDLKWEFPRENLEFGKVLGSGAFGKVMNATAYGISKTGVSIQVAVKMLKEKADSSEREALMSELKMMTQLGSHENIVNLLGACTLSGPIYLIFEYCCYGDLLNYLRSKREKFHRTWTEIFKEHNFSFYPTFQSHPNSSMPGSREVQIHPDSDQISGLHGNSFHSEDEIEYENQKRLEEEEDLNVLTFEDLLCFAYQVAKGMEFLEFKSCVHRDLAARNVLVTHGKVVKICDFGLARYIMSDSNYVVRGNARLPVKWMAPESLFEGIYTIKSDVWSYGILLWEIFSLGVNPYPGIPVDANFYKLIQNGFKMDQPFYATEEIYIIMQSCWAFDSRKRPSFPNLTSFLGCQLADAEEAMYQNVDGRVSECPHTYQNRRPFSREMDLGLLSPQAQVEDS

[19] = biological target: Non-receptor tyrosine-protein kinase TYK2 (Homo sapiens) (UniProt P29597); conditions: at 1 µM;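 note: values are mean percent inhibition of TYK2 kinase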
Non-receptor tyrosine-protein kinase TYK2 (Homo sapiens), sequence (P29597 whole entry): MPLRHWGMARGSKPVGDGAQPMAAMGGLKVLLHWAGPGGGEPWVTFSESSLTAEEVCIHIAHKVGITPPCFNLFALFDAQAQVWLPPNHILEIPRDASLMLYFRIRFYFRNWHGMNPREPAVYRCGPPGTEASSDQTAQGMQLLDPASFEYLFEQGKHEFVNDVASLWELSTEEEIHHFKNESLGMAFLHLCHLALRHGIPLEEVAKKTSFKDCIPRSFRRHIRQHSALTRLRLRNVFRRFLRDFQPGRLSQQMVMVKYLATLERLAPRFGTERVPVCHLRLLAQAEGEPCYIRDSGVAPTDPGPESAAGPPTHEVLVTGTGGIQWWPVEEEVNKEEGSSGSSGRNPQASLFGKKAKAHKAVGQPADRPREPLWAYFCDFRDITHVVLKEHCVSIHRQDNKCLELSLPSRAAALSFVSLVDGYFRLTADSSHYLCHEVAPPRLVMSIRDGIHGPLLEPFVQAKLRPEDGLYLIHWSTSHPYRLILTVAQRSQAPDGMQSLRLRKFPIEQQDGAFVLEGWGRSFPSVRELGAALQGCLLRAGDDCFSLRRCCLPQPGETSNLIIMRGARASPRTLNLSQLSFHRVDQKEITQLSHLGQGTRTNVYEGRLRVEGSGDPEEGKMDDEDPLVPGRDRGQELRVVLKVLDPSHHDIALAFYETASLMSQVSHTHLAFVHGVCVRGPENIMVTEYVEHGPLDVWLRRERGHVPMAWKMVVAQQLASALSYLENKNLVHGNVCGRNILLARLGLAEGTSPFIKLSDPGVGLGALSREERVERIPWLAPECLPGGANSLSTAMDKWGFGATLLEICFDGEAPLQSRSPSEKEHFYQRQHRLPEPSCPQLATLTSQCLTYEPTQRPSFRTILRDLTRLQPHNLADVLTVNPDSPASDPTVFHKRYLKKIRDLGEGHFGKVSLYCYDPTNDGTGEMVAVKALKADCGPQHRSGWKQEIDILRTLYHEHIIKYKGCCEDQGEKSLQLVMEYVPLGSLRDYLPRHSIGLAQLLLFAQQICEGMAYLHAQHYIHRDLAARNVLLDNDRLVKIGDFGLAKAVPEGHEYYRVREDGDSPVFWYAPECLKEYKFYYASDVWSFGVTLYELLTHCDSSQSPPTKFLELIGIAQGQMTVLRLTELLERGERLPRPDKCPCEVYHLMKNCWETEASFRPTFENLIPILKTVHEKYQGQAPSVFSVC

[20] = biological target: T2, Tyrosine-protein kinase receptor TYRO3 (Homo sapiens) (UniProt Q06418); conditions: at 0.1 µM;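 note: reported percentages are averaged inhibition values of TYRO3 kinase activity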
T2 sequence (whole entry): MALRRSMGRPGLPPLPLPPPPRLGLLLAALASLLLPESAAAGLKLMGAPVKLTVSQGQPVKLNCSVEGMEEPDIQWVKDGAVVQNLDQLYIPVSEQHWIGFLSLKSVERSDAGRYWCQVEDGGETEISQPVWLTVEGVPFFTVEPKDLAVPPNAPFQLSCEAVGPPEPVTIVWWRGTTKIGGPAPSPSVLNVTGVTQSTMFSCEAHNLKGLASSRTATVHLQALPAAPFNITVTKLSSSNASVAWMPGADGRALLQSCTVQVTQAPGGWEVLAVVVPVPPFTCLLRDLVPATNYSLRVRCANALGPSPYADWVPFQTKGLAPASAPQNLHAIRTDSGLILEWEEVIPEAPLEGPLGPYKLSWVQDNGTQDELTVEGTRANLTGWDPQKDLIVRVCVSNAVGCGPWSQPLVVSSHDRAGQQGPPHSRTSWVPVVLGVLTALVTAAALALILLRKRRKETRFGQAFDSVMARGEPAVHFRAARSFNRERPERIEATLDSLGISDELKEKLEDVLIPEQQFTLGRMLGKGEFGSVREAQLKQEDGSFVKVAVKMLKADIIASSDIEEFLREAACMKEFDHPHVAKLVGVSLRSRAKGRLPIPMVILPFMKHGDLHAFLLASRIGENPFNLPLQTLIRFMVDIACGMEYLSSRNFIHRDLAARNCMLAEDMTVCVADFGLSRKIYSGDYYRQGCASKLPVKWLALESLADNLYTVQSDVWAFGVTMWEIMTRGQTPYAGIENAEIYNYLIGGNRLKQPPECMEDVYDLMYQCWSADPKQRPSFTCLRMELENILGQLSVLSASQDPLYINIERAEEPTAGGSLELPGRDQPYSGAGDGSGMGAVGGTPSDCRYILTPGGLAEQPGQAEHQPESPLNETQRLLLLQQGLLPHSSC

Tyrosine-protein kinase Fes/Fps (Homo sapiens), sequence (P07332 whole entry): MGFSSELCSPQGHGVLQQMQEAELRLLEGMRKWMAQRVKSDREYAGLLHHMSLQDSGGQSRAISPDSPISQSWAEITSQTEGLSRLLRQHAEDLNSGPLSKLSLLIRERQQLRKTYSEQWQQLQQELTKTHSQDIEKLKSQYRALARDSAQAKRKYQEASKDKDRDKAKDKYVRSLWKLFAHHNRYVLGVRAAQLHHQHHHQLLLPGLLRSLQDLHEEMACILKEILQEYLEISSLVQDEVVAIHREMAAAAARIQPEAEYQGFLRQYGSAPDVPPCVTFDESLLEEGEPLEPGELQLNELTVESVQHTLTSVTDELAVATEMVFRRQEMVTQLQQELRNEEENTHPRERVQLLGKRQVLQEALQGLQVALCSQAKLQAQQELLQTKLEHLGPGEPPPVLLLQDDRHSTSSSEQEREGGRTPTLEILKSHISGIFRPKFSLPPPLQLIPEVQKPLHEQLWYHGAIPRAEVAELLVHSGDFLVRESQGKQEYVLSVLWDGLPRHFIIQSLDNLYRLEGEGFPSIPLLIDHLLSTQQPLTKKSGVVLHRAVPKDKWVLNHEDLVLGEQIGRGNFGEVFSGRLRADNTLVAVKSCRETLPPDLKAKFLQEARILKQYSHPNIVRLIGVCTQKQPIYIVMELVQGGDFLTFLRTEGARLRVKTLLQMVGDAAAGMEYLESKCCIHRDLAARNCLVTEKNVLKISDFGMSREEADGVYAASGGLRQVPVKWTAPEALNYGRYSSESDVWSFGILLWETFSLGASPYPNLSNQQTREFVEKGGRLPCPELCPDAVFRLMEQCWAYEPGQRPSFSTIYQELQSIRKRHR

Compound | inhibition [1] | inhibition [2] | inhibition [3] | inhibition [4] | inhibition [5] | inhibition [6] | inhibition [7] | inhibition [8] | inhibition [9] | inhibition [10] | inhibition [11] | inhibition [12] | inhibition [13] | inhibition [14] | inhibition [15] | inhibition [16] | inhibition [17] | inhibition [18] | inhibition [19] | inhibition [20]
CCN1CCC(CC(=O)Nc2n[nH]c3nc(-c4cccs4)c(Br)cc23)CC1 | 2.34% | -3.39% | -4.54% | -3.02% | -1.95% | -4.3% | -0.25% | -1.64% | -1.77% | 0.71% | 1.97% | -0.94% | 0.5% | 0.44% | 3.83% | -0.9% | 9.19% | 3.26% | 2.37% | -1.49%
COc1cc2ncn(-c3cc(O[C@@H](C)c4ccccc4Cl)c(C(N)=O)s3)c2cc1OC | 8.42% | 3.85% | 2.83% | 2.01% | 17.2% | 7.05% | 21.9% | 6.87% | 24.3% | 0.49% | 2.7% | 5.04% | 32.2% | 4.55% | 13.3% | 5.29% | 3.2% | -3.12% | -4.63% | 2.45%
CC1=C(C(=O)Nc2ccc3[nH]ncc3c2)C(c2ccc3ccccc3c2)CC(=O)N1 (stereo not given) | 7.14% | 1.76% | 2.99% | 1.46% | 13.2% | 5.6% | 31.6% | 9.54% | 22.8% | 0.62% | 10.6% | 3.21% | 15.1% | 2.44% | 4.08% | 0.05% | 3.17% | 0.1% | 4.98% | 3.61%
Nc1ncnc2occ(-c3ccc(NC(=O)Nc4cccc(C(F)(F)F)c4)cc3)c12 | 33.6% | 3.8% | 4.91% | 8.01% | 38.2% | 15.8% | 52.5% | 7.97% | 34.4% | -1% | 13.3% | 3.07% | 25.1% | 56% | 91% | 85.3% | 93.9% | 18.4% | -3.79% | 3.18%
Cc1ccc(NC(=O)c2ccnc(N3CCCC3)c2)cc1-c1ccc(C(=O)NCC2CC2)cc1 | 1.67% | 5.28% | 5.19% | -1.44% | 2.19% | 1.81% | 7.09% | 6.97% | 4.11% | -8.29% | -0.86% | 1.54% | 6.32% | -0.77% | 0.49% | 1.08% | 7.31% | -8.49% | -2.58% | 2.24%
CS(=O)(=O)Nc1ccc(N/C=C2\C(=O)Nc3ccccc32)cc1 | 5.06% | -2.08% | -1.95% | -1.9% | 5.82% | 1.04% | 27.1% | 1.57% | 25.5% | 2.33% | 5.07% | 1.13% | 15% | 4.31% | 20.8% | 18.4% | 74.1% | 18.7% | 9.24% | -2.18%
COc1ccc(COc2ccc(Cc3cnc(N)nc3N)cc2OC)cc1 | 2.33% | 1.72% | 2.24% | 1.78% | 2.1% | 1.46% | 6.83% | 2.29% | 0.98% | 3.95% | 3.16% | -0.01% | 4.25% | 1.03% | 2.11% | -1.11% | 1.13% | -4.6% | 0.26% | 0.79%
O=C(Nc1n[nH]c2nc(-c3ccco3)c(Br)cc12)C1CC1 | 0.63% | 2.91% | 3.27% | 1.76% | 5.28% | 2.01% | 7.9% | 6.29% | 7.26% | -0.77% | 2.76% | 2.88% | 11.3% | 2.26% | 4.22% | 1.23% | 2.62% | -1.82% | -1.51% | 2.22%
O=C1NC(=O)C(c2cccc(Cl)c2)=C1Nc1ccc(O)c(Cl)c1 | 5.56% | 0.55% | 1.14% | -2.65% | 6.97% | 3.82% | 32.5% | 4.37% | 21.3% | -2.1% | 2.43% | -2.2% | 3.74% | 0.72% | 1.36% | -1.02% | 0.95% | -6.93% | 20% | -0.43%
CCn1c(-c2nonc2N)nc2cncc(C(=O)N3CC[C@H](N)C3)c21 | 3.76% | 2.6% | 2.26% | 0.26% | 1.87% | 2.48% | 4.96% | 3.72% | 2.58% | -6.25% | 0.42% | 3.4% | 1.29% | -0.71% | 4.67% | 1.58% | 1.11% | -5.73% | -0.04% | 4.09%
COc1ccc(-c2nn3ncccc3c2-c2ccnc(Nc3ccc(Cl)c(C(F)(F)F)c3)n2)cc1 | 3.06% | 0.66% | 1.82% | 1.96% | -2.37% | 1.72% | 2.97% | 2.57% | 4.12% | 0.28% | 0.98% | 5.75% | 16.9% | -1.35% | 1.63% | -0.69% | 1.14% | -1.91% | 1.02% | 0.79%
CN(C)c1cc2c(Nc3ccc4nc(Cc5ccccc5)[nH]c4c3)ncnc2cn1 | 10.5% | 3.37% | 3.11% | 8.38% | 15.2% | 5.58% | 10.4% | 7.84% | 11.4% | 2.81% | 13.5% | 17.2% | 42.2% | 3.21% | 11.2% | 0.49% | 0.52% | -0.65% | -7.84% | 3.2%
Cc1nnc(-c2ccc(C)c(-c3ccc(C(=O)Nc4cccc(C#N)c4)cc3)c2)o1 | 1.72% | 0.91% | 2.11% | -1.37% | 1.5% | 1.7% | 4.97% | 2.6% | 3.98% | 2.08% | 0.88% | 4.67% | 5.11% | -0.39% | 1.58% | -0.61% | 1.58% | 0.86% | -1.12% | 1.94%
